The campaign covered roughly 1,200 compounds. About 870 (72%) were called active. Another 3% or so got no clear call; they are omitted.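 The calls were made as follows: active = every test run fits a falling curve whose half-maximal concentration is at most twice the top valid dose; inconclusive = runs disagree, or flat 30 to 70% inhibition, or poor fit; inactive = every run inactive: flat, rising or weaker potency.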 The set was probably picked from earlier hits. The list is a sample of the results. Entries with a potency or affinity are not part of this list.

The nature of the assay: ZM109 Env clade C HIV-1 fusion inhibitors, dose response, HeLa effector, CEM target cells, luciferase, cherry-pick (AID 652058). The settings on record: HeLa Env/CEM cell fusion, 16-24 h; series mostly up to 35 µM.
Consider `COc1ccc(NC(=O)C2(C)CCN2Cc2ccccc2OC(F)F)cc1OC` (centres undefined), for which the activity change, negative = inhibition entry is “inactive”.
As to `COc1ccc(OC2C(=O)N(Cc3ccc4c(c3)OCO4)C2c2cccs2)cc1` (centres undefined), the activity change, negative = inhibition entry is “inactive”.
On to `CCOC(=O)c1cnc2ccc(OCC)cc2c1NCc1ccccc1OC`, for which the activity change, negative = inhibition entry was “inactive”.
In the case of `Cc1cc(C(=O)N2CCC(C(=O)O)CC2)c(C(F)(F)F)o1` it was “inactive”; in that of `CCOc1ccc(OCc2cccc(C(=O)N/N=C/c3cccnc3)c2)cc1`, “inactive”.
In the case of `CCCOc1ccc(C(F)(F)F)cc1NC(=O)CCc1c(C)noc1C` it was “inactive”.
Then `Cc1ccc(C)c(CNc2ccc(S(=O)(=O)N3CCCCC3)cc2)c1`, with “inactive”; and `Cc1ccc(S(=O)(=O)N[C@H]2C=C[C@H](CC(=O)N3CCC(Cc4ccccc4)CC3)O[C@H]2CO)cc1`, with “inactive”; and `CN1CCN(C(=O)C[C@H]2C[C@@H]3c4cc(NS(C)(=O)=O)ccc4O[C@@H]3[C@H](CO)O2)CC1`, with “inactive”.
`O=C(C[C@@H]1C[C@H]2c3cc(NC(=O)Nc4ccc(F)cc4)ccc3O[C@H]2[C@H](CO)O1)NCC1CC1`: the activity change, negative = inhibition entry is “inactive”.
In the case of `O=C(Nc1ccc(F)cc1)Nc1ccc2c(c1)[C@H]1C[C@@H](CC(=O)N3CCCCC3)O[C@H](CO)[C@H]1O2` it was “inactive”; in that of `CCCNC(=O)C[C@H]1C[C@H]2c3cc(NC(=O)CN(C)C)ccc3O[C@H]2[C@@H](CO)O1`, “inactive”; in that of `O=C(C[C@@H]1C[C@H]2c3cc(NC(=O)NC4CCCCC4)ccc3O[C@H]2[C@@H](CO)O1)NCc1ccncc1`, “inactive”.
`CCCNC(=O)C[C@H]1C[C@H]2c3cc(NC(=O)CN(C)C)ccc3O[C@H]2[C@H](CO)O1`: the activity change, negative = inhibition entry is “inactive”.
Then `O=C1c2cccnc2C(Nc2ccc(S(=O)(=O)N3CCCCC3)cc2)N1Cc1ccccc1` (centres undefined), with “inactive”; and `COc1ccc(COC(=O)C2=C(C)NC(=O)NC2c2ccc(OC)cc2)cc1` (centres undefined), with “inactive”; and `Cc1cccc(NC(=O)C2CCN(S(=O)(=O)c3ccc4c(c3)OCCCO4)CC2)n1`, with “inactive”.
In the case of `CCc1ccc(-c2nc(CN3CCC(C(=O)NCCc4ccc(OC)c(OC)c4)CC3)c(C)o2)cc1` it was “inactive”; in that of `O=C(Nc1ccc(N2CCN(C(=O)c3ccccc3)CC2)c(Cl)c1)c1cccnc1`, “inactive”.
In the case of `COc1ccccc1CCNCc1ccc(OC)c(OCc2ccccc2)c1` it was “inactive”; in that of `CCN1C(=O)[C@H]2[C@@H](c3ccc(C(F)(F)F)cc3)N[C@]3(CCCN(Cc4ccccc4)C3=O)[C@H]2C1=O`, “inactive”; in that of `Cc1ccc(-n2nc3c(c2NC(=O)c2ccco2)CS(=O)C3)cc1` (centres undefined), “inactive”.
With `FC(F)(F)c1nc(-c2cccs2)ncc1-c1nnnn1-c1ccc(Cl)cc1`, the activity change, negative = inhibition result is “inactive”.
Then `C[C@H](CO)N1C[C@H](C)[C@H](CN(C)S(=O)(=O)c2ccc(F)cc2)Oc2ccc(NS(=O)(=O)c3ccccc3)cc2CC1=O`, with “inactive”; and `Cc1ccc(S(=O)(=O)Nc2ccc3c(c2)C(=O)N([C@H](C)CO)C[C@@H](C)[C@H](CN(C)S(=O)(=O)c2ccc(F)cc2)O3)cc1`, with “inactive”; and `C=CCN1C(=S)CC(c2ccccc2)=Nc2ccccc21`, with “inactive”.
In the case of `CC1CCCN(C(=O)c2ccc(S(=O)(=O)N3CCC(c4nc5ccccc5s4)CC3)cc2)C1` (centres undefined) it was “inactive”; in that of `CS(=O)(=O)Nc1ccc2c(c1)[C@H]1C[C@H](CC(=O)NCc3ccc(-c4ccccc4)cc3)O[C@H](CO)[C@H]1O2`, “inactive”.
In the case of `CS(=O)(=O)Nc1ccc2c(c1)[C@H]1C[C@H](CC(=O)N3CCc4ccccc4C3)O[C@H](CO)[C@H]1O2`, the activity change, negative = inhibition entry is “inactive”.
Then `CS(=O)(=O)Nc1ccc2c(c1)[C@@H]1C[C@@H](CC(=O)N3CCc4ccccc4C3)O[C@H](CO)[C@@H]1O2`, with “inactive”; and `CCN(c1nc(N)c(C(=O)N=C(N)N)nc1Cl)C(C)C`, with “inactive”.
In the case of `CCN(CC)CCN(C(=O)c1cc(Cl)sc1Cl)c1nc2cc3c(cc2s1)OCO3` it was “inactive”; in that of `CCC(=O)N(C)C(c1ccccc1Cl)c1nnnn1-c1c(C)cccc1C` (centres undefined), “inactive”.
In the case of `O=C(O)C[C@@H]1C=C[C@H](NC(=O)Nc2ccccc2)[C@H](CO)O1` it was “inactive”.
In the case of `O=C(O)C[C@@H]1C=C[C@@H](NC(=O)Nc2ccccc2)[C@H](CO)O1`, the activity change, negative = inhibition entry was “inactive”.
Consider `Cc1nc2ccccc2c2oc(C(=O)NCc3ccc4c(c3)OCO4)cc12`, for which the activity change, negative = inhibition entry is “inactive”.
Consider `O=C(Nc1ccc(Cl)cc1)C1CCCN(C2=NS(=O)(=O)c3ccccc32)C1` (centres undefined), for which the activity change, negative = inhibition entry is “inactive”.
As to `C[C@H]1CN([C@@H](C)CO)C(=O)Cc2cc(NS(=O)(=O)c3ccccc3)ccc2O[C@@H]1CN(C)Cc1ccc(Cl)c(Cl)c1`, the activity change, negative = inhibition result is “inactive”.
Then `COc1cc(-c2c(-c3cc(OC)c(OC)c(OC)c3)noc2C)ccc1F`, with “inactive”; and `CC1Cc2cc(-c3csc(NC(=O)Cc4cccs4)n3)ccc2N1S(C)(=O)=O` (centres undefined), with “inactive”.
In the case of `COCCCn1c(-c2ccc(S(=O)(=O)N3CCOCC3)cc2)csc1=Nc1ccccc1` it was “inactive”; in that of `O=C(Nc1nc(COc2ccccc2)cs1)C12CC3CC(CC(C3)C1)C2`, “inactive”; in that of `COc1ccc(S(=O)(=O)n2ccc(-c3ccc(OCCN(C)c4ccccn4)cc3)n2)cc1`, “inactive”.
Then `COc1ccccc1S(=O)(=O)Cc1ccc(C(=O)N2CCN(c3cccc(Cl)c3)CC2)o1`, with “inactive”; and `O=C(c1ccccc1F)N1CCN(Cc2cccc(Cl)c2)CC1`, with “inactive”.
Turning to `COc1ccc(OCC(=O)Nc2ccccc2N2CCCCC2)cc1`, the activity change, negative = inhibition entry is “inactive”.
Consider `CCOC(=O)C1CCN(C(=O)c2ccc3c(c2)C(=O)N(c2ccccc2C)C3=O)CC1`, for which the activity change, negative = inhibition result was “inactive”.
In the case of `Cc1cc(Cl)ccc1OCC(=O)NNC(=O)C1CSC2(C)CCC(=O)N12` (centres undefined) it was “inactive”.
Turning to `CS(=O)(=O)N1CCN(c2ccccc2NC(=O)C(c2ccccc2)c2ccccc2)CC1`, the activity change, negative = inhibition entry was “inactive”.
In the case of `O=C(c1ccc(Cl)s1)N1CCN(c2nc3ccccc3s2)CC1` it was “inactive”.
In the case of `CCOC(=O)c1cccc(NS(=O)(=O)c2ccc(NC(C)=O)cc2)c1` it was “inactive”; in that of `O=C(Nc1ccc(CN2CCS(=O)(=O)CC2)cc1)c1ccc(C(F)(F)F)cc1`, “inactive”.
As for `O=C(Nc1cc2c3c(c1)CC(=O)N3CCC2)c1ccc(Cl)cc1`, the activity change, negative = inhibition entry is “inactive”.
As for `C=CC[n+]1c(-c2ccc(C)cc2)csc1NNC(=O)Nc1ccccc1`, the activity change, negative = inhibition result was “inactive”.
In the case of `Cc1noc(C)c1S(=O)(=O)N(C)C[C@H]1Oc2ccc(NC(=O)Nc3ccccc3)cc2CC(=O)N([C@H](C)CO)C[C@H]1C` it was “inactive”; in that of `N#C/C(=N\Nc1ccc(Cl)cc1)C(=O)c1ccccc1`, “inactive”; in that of `CCCn1c(=S)[nH]c2cc(C(=O)N3CCCC(C(=O)OCC)C3)ccc2c1=O` (centres undefined), “inactive”.
Then `CN(C(=O)c1cccc(NC(=O)Cc2cccc(NC(=O)C3CCCN(C(=O)C4CCC4)C3)c2)c1)C1CCC1` (centres undefined), with “inactive”; and `COc1ccc(S(=O)(=O)N2CCCCC2)cc1NC(=O)CN(Cc1ccco1)Cc1ccco1`, with “inactive”.
In the case of `CCc1cc2c(NCc3ccco3)ncnc2s1` it was “inactive”; in that of `O=C(COC(=O)c1ncc(Cl)c(Cl)c1Cl)NCc1cccs1`, “inactive”; in that of `COc1ccc(-c2cc(=O)oc3c(C)c(O)ccc23)cc1`, “inactive”.
For the compound `COc1cccc(S(=O)(=O)N(C)C[C@@H]2Oc3cc(C#CCC(C)C)ccc3S(=O)(=O)N([C@H](C)CO)C[C@@H]2C)c1`, the activity change, negative = inhibition entry was “inactive”.
In the case of `COc1cccc(S(=O)(=O)N(C)C[C@H]2Oc3cc(C#CCC(C)C)ccc3S(=O)(=O)N([C@H](C)CO)C[C@H]2C)c1` it was “inactive”; in that of `COc1ccc(OC)c(-c2cc(C(=O)Nc3c(C)nn(Cc4ccc(Cl)cc4)c3C)no2)c1`, “inactive”.
Turning to `CC(Cl)=CCn1c(NCCc2ccccc2)nc2c1c(=O)n(C)c(=O)n2C`, the activity change, negative = inhibition entry was “inactive”.
Take `C[C@@H]1CN([C@@H](C)CO)C(=O)c2cc(NC(=O)c3ccncc3)ccc2O[C@H]1CN(C)Cc1ccncc1`: the activity change, negative = inhibition entry was “inactive”.
As to `C[C@@H]1CN([C@@H](C)CO)C(=O)c2cc(NC(=O)c3ccncc3)ccc2O[C@@H]1CN(C)Cc1ccncc1`, the activity change, negative = inhibition result was “inactive”.
With `CCCCNC(=O)C[C@H]1C[C@@]2(C(=O)OC)C(=C[C@H](C(C)(C)C)O[C@@H]2C)N(Cc2ccc3c(c2)OCO3)C1=O`, the activity change, negative = inhibition result is “inactive”.
Then `COCCn1c(=S)[nH]c2cc(C(=O)N3CCN(Cc4ccc5c(c4)OCO5)CC3)ccc2c1=O`, with “inactive”.
Then `CC(C)OCCCn1c(=S)[nH]c2ccc(N3CCOCC3)cc2c1=O`, with “inactive”; and `O=S(=O)(c1ccccc1Cl)N1CCCC1c1nc(-c2ccc(Cl)cc2)no1` (centres undefined), with “inactive”; and `O=C(C[C@@H]1C=C[C@@H](NC(=O)Nc2ccc3c(c2)OCO3)[C@H](CO)O1)NCc1ccc(F)cc1`, with “inactive”.
Consider `CCS(=O)(=O)N[C@H]1CC[C@@H](CC(=O)NCc2ccc(Cl)cc2)O[C@@H]1CO`, for which the activity change, negative = inhibition entry was “inactive”.
In the case of `Nc1c(S(=O)(=O)c2ccccc2)cnc2c(-c3ccc(F)cc3)cnn12` it was “inactive”; in that of `COc1ccc(OC)c(NC(=O)COc2ccc3c(c2)CCC3)c1`, “inactive”; in that of `COc1ccc(S(=O)(=O)NNC(=O)C2Cc3c(ccc4ccccc34)O2)cc1` (centres undefined), “inactive”.
In the case of `COc1ccc(CCCC(=O)NCCc2ccccc2)c(C)c1` it was “inactive”.
In the case of `COc1ccc(CCNC(=O)COC(=O)c2cccn2C)cc1` it was “inactive”; in that of `Cc1[nH]nc2c1C1(C(=O)N(Cc3ccc(Cl)cc3)c3ccccc31)C(C#N)=C(N)O2` (centres undefined), “inactive”.
As to `Cc1ccccc1OCCCCn1cnc2ccccc21`, the activity change, negative = inhibition result is “inactive”.
In the case of `O=C(Nc1ccncc1)c1ccc(Cl)c(S(=O)(=O)N2CCc3ccccc32)c1` it was “inactive”; in that of `Cc1ccc(C(=O)NCc2ccccn2)cc1S(=O)(=O)N1CCCCC1`, “inactive”; in that of `COc1cccc(/C=N/NC(=O)CC2C(=O)NN=C2C)c1O` (centres undefined), “inactive”.
In the case of `O=C(C[C@@H]1CC[C@@H](NC(=O)c2ccncc2)[C@H](CO)O1)NCCc1ccncc1` it was “inactive”; in that of `CN(C)CC(=O)Nc1ccc2c(c1)[C@H]1C[C@H](CC(=O)NCc3cccc(F)c3)O[C@@H](CO)[C@H]1O2`, “inactive”.
Then `CC(C)n1c(NCCc2ccccc2)nc2c1c(=O)n(C)c(=O)n2C`, with “inactive”.
Regarding `CCCCn1c(CN(C)Cc2ccccc2)nc2c1c(=O)n(C)c(=O)n2C`, the activity change, negative = inhibition result was “inactive”.
For the compound `CC1CN(S(=O)(=O)c2cc(C(=O)NCCC3=CCCCC3)ccc2Cl)CC(C)O1` (centres undefined), the activity change, negative = inhibition result is “inactive”.
